Reference: PubChem BioAssay (NCI)
Compounds without any hit were thinned out: in the full panel of roughly 83,000, 20% have a hit.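 Cell lines were cultured in 96-well plates, exposed to a single compound concentration, and assessed for percent growth 48 hours later.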 Active and inactive are the calls of the source.

Each compound was assayed on A549/ATCC NSCLC (assay: NCI-60 one-dose screen, 48 h (100 = growth as untreated, 0 = no growth, -100 = all killed)). Conditions: 10 µM unless noted.
Experimental: Growth inhibition of the A549/ATCC human Non-Small Cell Lung tumor cell line is measured as a screen for anti-cancer activity. Cells are grown in 96 well plates and exposed to the test compound for 48 hours. Compounds are tested at a single concentration, which is 10^-5 M for most compounds. The reported endpoint is percent growth (GI% or GIPRCNT), where numbers from 0 - 100% represent growth inhibition, and numbers from -100% - 0 represent cell death. For example, a value of 40 represents 60% growth inhibition. A value of 0 means no net growth occurred over the course of the experiment. A value of -40 indicates 40% of cells at the beginning of the experiment died by the end of the experiment. A value of -100 means all cells are dead at the end of the experiment.
NCI-60 Human Tumor Cell Lines Screen was performed using the standard one-dose NCI protocol, which is described in more detail at https://dtp.cancer.gov/discovery_development/nci-60/default.htm.
Compounds with GIPRCNT values below 10 were considered active. Activity score was based on GIPRCNT using the following formula: […]
Score is 0 for GIPRCNT values of 100 or above, 50 for GIPRCNT values of 0, and 100 for GIPRCNT values of -100.
For CC(=O)C(C(C)=O)c1nc2sc3cc(Cl)ccc3n2c(=N)c1C#N, the growth was 98.7% (inactive).
For CCOC(=O)c1nnn(-c2ccccc2)c1C1=CN(C)CCC1, the growth was 99.6% (inactive).
For CCNCCNc1cc(-c2ccc(C(=O)OC)cc2)c(C#N)c2nc3ccccc3n12, the growth was 11.9% (inactive).
With O=C1CC(c2ccc3c(c2)OCO3)Nc2cc3c(cc21)OCO3 (stereo not given) the growth was 10.1% (inactive).
For CC(C)n1nc(C#Cc2cccc3cc(-c4cccc(C(F)(F)F)c4)ncc23)c2c(N)ncnc21, the growth was 44.4% (inactive).
In the case of O=c1[nH]c(=O)n(C2CC(O)C(CO)O2)cc1CO (stereo not given), the growth is reported as 86.5% (inactive).
COc1ccc(-n2nnc(C(=O)NCCc3c[nH]c4ccc(F)cc34)c2C)cc1 was tested, and the growth was 82% (inactive).
In the case of NC(=Nc1ccc(N)cc1)C(N)=Nc1ccc(N)cc1, the growth is reported as 68.4% (inactive).
For CCN(CC)CCOc1ccc(/C(=C(\C)c2ccc(F)c(OC)c2)c2ccc(Cl)cc2)cc1, the growth was 30.7% (inactive).
In the case of Cc1nc2ccc(C(=O)NCc3cc(C(=O)O)c(C)o3)cc2nc1C, the growth is reported as 91.4% (inactive).
In the case of CCCn1nc(-c2ccccc2)c2c(-c3ccccc3)onc2c1=O, the growth is reported as 89% (inactive).
In the case of C[C@]12CCC(=O)C[C@H]1CC[C@@H]1[C@@H]2CC[C@@]2(C)[C@H]1CC[C@]2(O)C(=O)CO, the growth is reported as 122% (inactive).
With COc1ccc(Oc2nc(Nc3ccc(N4CCCCC4)nc3)ncc2NC(=O)c2cc(OC)cc(OC)c2)cc1 the growth was 41.6% (inactive).
For COc1ccc(/C=C2\COc3ccc(O)c(O)c3C2=O)c(OC)c1, the growth was 62.9% (inactive).
In the case of COc1cc(NC(=O)c2cccc(-c3cc(=O)c4c(OC)c(OC)c(OC)cc4o3)c2)cc(OC)c1OC, the growth is reported as 43.5% (inactive).
In the case of C[C@@H]1CC[C@@H]2[C@@H]1[C@H](OC(=O)/C=C/c1ccccc1)[C@]1(CCCOCCOCCOCCOC(=O)CCCC[C@@H]3SC[C@@H]4NC(=O)N[C@@H]43)C[C@@H](OC(=O)CO)[C@@]2(C)O1, the growth is reported as 97.7% (inactive).
In the case of COc1ccc(-n2sc(=O)n(Cc3ccc(COC(=O)C(C)c4ccc(CC(C)C)cc4)cc3)c2=O)cc1 (stereo not given), the growth is reported as 80.8% (inactive).
CCCCCCNC(=O)c1cc(NCc2cc(O)ccc2O)ccc1O was tested, and the growth was 70.5% (inactive).
c1ccc([P+](CCCc2n(Cc3ccc4ccccc4c3)c3ccccc3[n+]2Cc2ccc3ccccc3c2)(c2ccccc2)c2ccccc2)cc1 was tested, and the growth was 80.2% (inactive).
With N#Cc1c(N)nc2c(nnn2-c2cccc(C(F)(F)F)c2)c1N the growth was 78% (inactive).
With CCNCCNc1cc(-c2cccc(C(F)(F)F)c2)c(C#N)c2nc3ccccc3n12 the growth was -91.9% (active).
CCCN1CCN(c2ccc3nc(-c4ccc5nc(-c6cc(OC)c(OC)c(OC)c6)[nH]c5c4)[nH]c3c2)CC1 was tested, and the growth was 106% (inactive).
In the case of Nc1nc(Nc2ccc(Cl)cc2)nn1S(=O)(=O)c1ccc(-c2ccc(F)cc2)cc1, the growth is reported as 71.9% (inactive).
For NC(N)=N/N=C(/c1ccccc1)c1ccccc1F, the growth was 28.4% (inactive).
For O=C(Nc1cccc2[nH]c(C(F)(F)F)nc12)c1cc(Cl)ccc1Cl, the growth was 19.8% (inactive).
COc1cc(C(=O)/C=C/c2c(C(F)(F)F)nc3ccccn23)cc(OC)c1OC was tested, and the growth was 9.73% (active).
In the case of CS(=O)(=O)c1ccc(-c2[nH]c3ccc(F)cc3c2/C=N/O)cc1, the growth is reported as 82% (inactive).
COc1ccc(OC)c(/C=C2\COc3ccc(O)c(O)c3C2=O)c1 was tested, and the growth was 48.1% (inactive).
C=C1c2c(C)nn(-c3ccc(NC(C)=O)cc3)c2N(C)C23CC1C1(C)c4c(C)nn(-c5ccc(NC(C)=O)cc5)c4N(C)C(C)(CC12)C3 (stereo not given) was tested, and the growth was 26.3% (inactive).
With COc1cc2ccccc2cc1C(=O)NC(=S)Nc1ccc(-c2nc3ccccc3[nH]2)cc1 the growth was 92.1% (inactive).
CCOc1cccnc1/C=N/NC(N)=S was tested, and the growth was 48% (inactive).
With Cc1ccc(O)c(C(=O)c2ccccc2Cl)c1 the growth was 104% (inactive).
O=C(CCCCCCCn1cc(-c2cccnc2)nn1)Nc1ccccc1-c1ccccc1 was tested, and the growth was 36.9% (inactive).
NC(=S)N/N=C/C(=O)O was tested, and the growth was 92.2% (inactive).
For CC/C=C/[C@@H]1C=C[C@@H]2CCC[C@H]2[C@@H]1CC[C@H](O)[C@H](C)N, the growth was 3.8% (active).
O=C(NC1CCOCC1)c1ccc2c(c1)CN(c1ncc(Cc3cccc(-n4cccn4)c3)s1)CC2 was tested, and the growth was 76% (inactive).
For Cc1cc(-c2noc(C(F)(F)F)n2)ccc1N1CCN(c2cc(C(=O)N(C)C)no2)CC1, the growth was 67.3% (inactive).
In the case of CCn1c(Sc2nnc(Nc3ccccc3)s2)nc2c1c(=O)n(C)c(=O)n2C, the growth is reported as 99.9% (inactive).
O=c1[nH]c(NCc2nnnn2-c2ccc(Br)cc2)nc2sc3c(c12)CCCC3 was tested, and the growth was 77.4% (inactive).
In the case of CC12CC(C#N)CCC1O2 (stereo not given), the growth is reported as 100% (inactive).
